In the test the target is furin, P09958. Briefly: furin cleavage Z-score vs untreated control; higher = more cleavage, active = 3.5 or more, inactive = 1 or less, 8 variable residues between constant flanks. In outline:
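The cleavage Z-score is the log read count relative to furin-free reactions, lowess-adjusted and scaled by median absolute deviation. Counts came from sequencing DNA released from bead-bound 8-mer peptide–cDNA fusions after digestion with purified furin for 7.5, 15 or 30 min.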

The other results are listed elsewhere or left out. How many sequences the whole screen found active is unknown.
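Note: purified furin at 1:10 enzyme:substrate in 50 mM HEPES pH 7.5.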

Chain of furin, P09958 (P09958 whole entry, the tested form may be a part): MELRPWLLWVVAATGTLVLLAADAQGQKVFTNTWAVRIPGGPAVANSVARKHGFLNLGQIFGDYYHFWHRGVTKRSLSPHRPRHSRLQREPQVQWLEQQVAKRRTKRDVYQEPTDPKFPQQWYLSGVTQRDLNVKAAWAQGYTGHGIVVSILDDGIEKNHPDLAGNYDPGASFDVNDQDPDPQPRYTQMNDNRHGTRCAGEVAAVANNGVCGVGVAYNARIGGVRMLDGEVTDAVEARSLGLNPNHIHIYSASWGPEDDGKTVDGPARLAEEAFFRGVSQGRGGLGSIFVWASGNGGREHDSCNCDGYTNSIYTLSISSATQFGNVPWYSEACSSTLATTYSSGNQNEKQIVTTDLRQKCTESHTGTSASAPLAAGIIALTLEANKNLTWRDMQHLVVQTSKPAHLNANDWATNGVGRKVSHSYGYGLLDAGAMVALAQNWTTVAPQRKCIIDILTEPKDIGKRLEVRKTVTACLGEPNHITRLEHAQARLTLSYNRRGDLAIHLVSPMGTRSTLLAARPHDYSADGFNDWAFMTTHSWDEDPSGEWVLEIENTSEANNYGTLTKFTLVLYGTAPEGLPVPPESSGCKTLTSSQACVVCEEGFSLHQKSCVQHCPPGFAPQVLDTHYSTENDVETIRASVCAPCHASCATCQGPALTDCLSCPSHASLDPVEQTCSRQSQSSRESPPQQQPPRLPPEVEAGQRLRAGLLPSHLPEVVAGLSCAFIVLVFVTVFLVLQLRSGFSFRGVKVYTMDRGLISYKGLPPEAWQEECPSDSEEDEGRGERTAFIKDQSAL

CASWLGNIIMAGNASASA [HC1574]: the “furin cleavage Z-score” value reads like this: (7.5 min) -0.174 (inactive); (15 min) -0.173 (inactive); (30 min) 0.459 (inactive).

Regarding CAEVVTSTAVAGNASASA [HC2223], the “furin cleavage Z-score” value (7.5 min) was -1.08 (inactive), the “furin cleavage Z-score” value (15 min) amounted to 1.73 and the “furin cleavage Z-score” value (30 min) is 0.704 (inactive).

For CAGDDLVVICAGNASASA [HC1529], the “furin cleavage Z-score” value (7.5 min) is -1.44 (inactive), the “furin cleavage Z-score” value (15 min) was -0.0771 (inactive) and the “furin cleavage Z-score” value (30 min) was -0.978 (inactive).

As to CAEPPVVHGCAGNASASA [HC1314], the “furin cleavage Z-score” value (7.5 min) was 0.438 (inactive), the “furin cleavage Z-score” value (15 min) is 1.71 and the “furin cleavage Z-score” value (30 min) is -0.723 (inactive).

Consider CARDRRAAGSAGNASASA [FS-1946], for which the “furin cleavage Z-score” value by setting is: (7.5 min) 6.35 (active); (15 min) 7.75 (active); (30 min) 5.91 (active).

As for CARHRRATGAAGNASASA [FS-2944], the “furin cleavage Z-score” value is 6.7 (active) (7.5 min), 5.37 (active) (15 min) and 4.1 (active) (30 min).

For CARHLRSAGSAGNASASA [FS-1896], the “furin cleavage Z-score” value reads like this: (7.5 min) 1.18; (15 min) -0.11 (inactive); (30 min) 2.17.

As to CATTPCRGSWAGNASASA [HC70], the “furin cleavage Z-score” value by setting is: (7.5 min) -0.828 (inactive); (15 min) -1.44 (inactive); (30 min) -0.599 (inactive).

CAEMSRTRRYAGNASASA [FS-1319]: the “furin cleavage Z-score” value runs as follows: (7.5 min) 5.42 (active); (15 min) 8.78 (active); (30 min) 8.64 (active).

Take CADGAGKRVYAGNASASA [HC1558]: the “furin cleavage Z-score” value is 1.53 (7.5 min), 1.27 (15 min) and 0.404 (inactive) (30 min).

As for CAEGERGFFYAGNASASA [EK6], the “furin cleavage Z-score” value was -2.12 (inactive) (7.5 min), -0.423 (inactive) (15 min) and -2.28 (inactive) (30 min).

Take CASGHRTRRYAGNASASA [FS-192]: the “furin cleavage Z-score” value by setting is: (7.5 min) 7 (active); (15 min) 8.02 (active); (30 min) 8.16 (active).

In the case of CATSQTLLFNAGNASASA [HC1062], the “furin cleavage Z-score” value is 0.00122 (inactive) (7.5 min), -0.692 (inactive) (15 min) and -0.503 (inactive) (30 min).

Regarding CAVLKRDVDIAGNASASA [FS-1815], the “furin cleavage Z-score” value (7.5 min) was 1.04, the “furin cleavage Z-score” value (15 min) was -1.55 (inactive) and the “furin cleavage Z-score” value (30 min) is 0.353 (inactive).

For the sequence CAVRKRSPWLAGNASASA [FS-3142], the “furin cleavage Z-score” value by setting is: (7.5 min) -1.29 (inactive); (15 min) 0.44 (inactive); (30 min) 1.17.

In the case of CAVRKRDLQTAGNASASA [FS-3140], the “furin cleavage Z-score” value (7.5 min) came out at 2.53, the “furin cleavage Z-score” value (15 min) is 5.9 (active) and the “furin cleavage Z-score” value (30 min) was 5.02 (active).

Take CAVRKRQVSLAGNASASA [FS-3141]: the “furin cleavage Z-score” value reads like this: (7.5 min) -1.04 (inactive); (15 min) -0.0874 (inactive); (30 min) 0.617 (inactive).

On to CARLKRDRSAAGNASASA [FS-2220], for which the “furin cleavage Z-score” value was 6.33 (active) (7.5 min), 8.55 (active) (15 min) and 8.68 (active) (30 min).

With CARLKPTLHGAGNASASA [HC967], the “furin cleavage Z-score” value runs as follows: (7.5 min) -0.75 (inactive); (15 min) -0.713 (inactive); (30 min) 0.566 (inactive).

As for CARLKRDPGIAGNASASA [FS-2350], the “furin cleavage Z-score” value by setting is: (7.5 min) 3.26; (15 min) 4.16 (active); (30 min) 3.42.

CARLKRDLATAGNASASA [FS-2043]: the “furin cleavage Z-score” value (7.5 min) was 9.22 (active), the “furin cleavage Z-score” value (15 min) was 11.3 (active) and the “furin cleavage Z-score” value (30 min) was 9.07 (active).

Turning to CARLKRLFLAAGNASASA [FS-2991], the “furin cleavage Z-score” value is, setting by setting: (7.5 min) 0.382 (inactive); (15 min) -1.83 (inactive); (30 min) -1.56 (inactive).

In the case of CAKTPCSAHLAGNASASA [HC2474], the “furin cleavage Z-score” value reads like this: (7.5 min) -0.289 (inactive); (15 min) -0.529 (inactive); (30 min) -1.11 (inactive).

CAMEWCSQHLAGNASASA [HC1708]: the “furin cleavage Z-score” value by setting is: (7.5 min) 0.411 (inactive); (15 min) 0.726 (inactive); (30 min) 0.812 (inactive).

For the sequence CAEDVVCCSMAGNASASA [HC1368], the “furin cleavage Z-score” value is, setting by setting: (7.5 min) -0.171 (inactive); (15 min) 0.686 (inactive); (30 min) 0.101 (inactive).

With CATTQCSGSWAGNASASA [HC1882], the “furin cleavage Z-score” value (7.5 min) is -0.496 (inactive), the “furin cleavage Z-score” value (15 min) was -1.36 (inactive) and the “furin cleavage Z-score” value (30 min) was -0.763 (inactive).

For the sequence CAFRVGLHEYAGNASASA [HC1234], the “furin cleavage Z-score” value runs as follows: (7.5 min) -0.864 (inactive); (15 min) -0.389 (inactive); (30 min) -0.313 (inactive).

As for CAEVPCHRPPAGNASASA [HC2419], the “furin cleavage Z-score” value (7.5 min) is -0.0603 (inactive), the “furin cleavage Z-score” value (15 min) worked out at 1.24 and the “furin cleavage Z-score” value (30 min) is -0.795 (inactive).

Regarding CAEACSLTPPAGNASASA [HC1414], the “furin cleavage Z-score” value (7.5 min) was 0.244 (inactive), the “furin cleavage Z-score” value (15 min) was -0.208 (inactive) and the “furin cleavage Z-score” value (30 min) is -0.022 (inactive).

CARRRRELDPAGNASASA [FS-2076]: the “furin cleavage Z-score” value is 11.6 (active) (7.5 min), 10.7 (active) (15 min) and 8.52 (active) (30 min).

With CARRRRQLDPAGNASASA [FS-2598], the “furin cleavage Z-score” value by setting is: (7.5 min) 8.96 (active); (15 min) 10.1 (active); (30 min) 7.56 (active).

For the sequence CARRRRQEEKAGNASASA [FS-2794], the “furin cleavage Z-score” value is -0.167 (inactive) (7.5 min), 1.69 (15 min) and -1.54 (inactive) (30 min).

With CARRRRSMDPAGNASASA [FS-3067], the “furin cleavage Z-score” value (7.5 min) was 8 (active), the “furin cleavage Z-score” value (15 min) was 9.64 (active) and the “furin cleavage Z-score” value (30 min) is 7.14 (active).

In the case of CARRTRFISLAGNASASA [FS-2601], the “furin cleavage Z-score” value reads like this: (7.5 min) -0.682 (inactive); (15 min) 1.63; (30 min) 1.87.

CARRTRSFSWAGNASASA [FS-1790]: the “furin cleavage Z-score” value reads like this: (7.5 min) 0.729 (inactive); (15 min) 1.95; (30 min) 2.68.

As for CARRTRSRSPAGNASASA [FS-2521], the “furin cleavage Z-score” value runs as follows: (7.5 min) 2.04; (15 min) 2.53; (30 min) 4.49 (active).

For the sequence CALAAGVGIYAGNASASA [HC1660], the “furin cleavage Z-score” value (7.5 min) was 0.247 (inactive), the “furin cleavage Z-score” value (15 min) was -0.366 (inactive) and the “furin cleavage Z-score” value (30 min) is 0.0629 (inactive).

As for CAVGWPAPQGAGNASASA [HC715], the “furin cleavage Z-score” value is, setting by setting: (7.5 min) 0.307 (inactive); (15 min) 1.62; (30 min) 0.189 (inactive).

For CAECPCHRPSAGNASASA [HC2340], the “furin cleavage Z-score” value was 0.0178 (inactive) (7.5 min), -0.268 (inactive) (15 min) and -1.23 (inactive) (30 min).

Consider CATVDFSLDPAGNASASA [HC891], for which the “furin cleavage Z-score” value was -0.614 (inactive) (7.5 min), -1.09 (inactive) (15 min) and -1.01 (inactive) (30 min).

In the case of CARRTRDLDPAGNASASA [FS-2520], the “furin cleavage Z-score” value was 8.58 (active) (7.5 min), 8.71 (active) (15 min) and 7.24 (active) (30 min).

As to CARRRRELEPAGNASASA [FS-1867], the “furin cleavage Z-score” value was 10.9 (active) (7.5 min), 11 (active) (15 min) and 7.47 (active) (30 min).

For the sequence CARATRFWDPAGNASASA [FS-2650], the “furin cleavage Z-score” value by setting is: (7.5 min) -0.242 (inactive); (15 min) -0.738 (inactive); (30 min) 0.257 (inactive).

Values taken from the supplement of paper PMC3545927.
